Measurements reported in PubChem BioAssay (NCI).
Compounds without any hit were thinned out: in the full panel of roughly 79,000, 15% have a hit. No stated cut-off is given here; in the data, active means growth inhibition above about 70%; inactive means the rest.

Assays:
[1] = NCI Yeast Anticancer Drug Screen. Data for the rad50 strain (AID 155);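 further: 0% = growth of vehicle-only cultures of the same strain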; details: S. cerevisiae rad50 strain growth inhibition; at 50.0 µM; active compounds read high
Summary of the method: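 Genetically altered yeast (DNA repair pathway); compound treatment; growth inhibition vs vehicle ctrl.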

[2] = NCI Yeast Anticancer Drug Screen. Data for the mec2-1 strain (AID 157); details: S. cerevisiae mec2-1 strain, at 50.0 µM, active compounds read high
Summary of the method: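 Readout is yeast growth inhibition, normalised to vehicle-treated controls, in the mec2-1 strain exposed to compound.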

[3] = NCI Yeast Anticancer Drug Screen. Data for the sgs1 mgt1 strain (AID 161);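 further: 0% = growth of cultures given vehicle only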; details: S. cerevisiae sgs1 mgt1 strain, at 50.0 µM, active compounds read high
Summary of the method: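 Percent growth inhibition was derived by comparing compound-exposed mutant yeast with vehicle-exposed cultures. The strain carries alterations in DNA damage repair.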

[4] = NCI Yeast Anticancer Drug Screen. Data for the cln2 rad14 strain (AID 165);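 further: 0% = growth equal to vehicle treated cultures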; details: S. cerevisiae cln2 rad14 strain, at 50.0 µM, active compounds read high
Summary of the method: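 Relative to vehicle controls, growth inhibition of compound-treated cln2 rad14 yeast was recorded.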

[5] = NCI Yeast Anticancer Drug Screen. Data for the bub3 strain (AID 167); details: S. cerevisiae bub3 mutant strain, at 50.0 µM, active compounds read high
Summary of the method: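 Yeast carrying a defined mutation is treated with each compound, and growth is compared with that of vehicle-exposed cells to give inhibition.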

[6] = NCI Yeast Anticancer Drug Screen. Data for the mlh1 rad18 strain (AID 175); details: S. cerevisiae mlh1 rad18 strain growth inhibition; at 50.0 µM; active compounds read high
Summary of the method: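 Test agents were incubated with a yeast strain of defined genotype (DNA damage repair defect). Inhibition of growth was derived by comparison with vehicle-exposed cultures.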

Measured: growth inhibition

COc1ccc(C(=O)c2ccccc2)c(OC(=O)Nc2c(Cl)cccc2Cl)c1
inactive: [1] -4.25% | [2] -23.9% | [3] 10.2% | [4] 1.05% | [5] -0.1% | [6] 22.6%

Cc1cc(Cl)c(=O)n(-c2ccccc2)n1
inactive: [1] 3.65% | [2] -9.7% | [3] -9.95% | [4] -27.8% | [5] 4.75% | [6] -16.1%

CC(=O)Oc1ccc(OC(C)=O)c(C(=O)O)c1
inactive: [1] 15.1% | [2] -2.65% | [3] 2.9% | [4] -39.3% | [5] -2.3% | [6] 17.4%

CCOC1C=CCCO1 (stereo not given)
inactive: [1] 20% | [2] -2.7% | [3] 8.65% | [4] -6.55% | [5] -7.2% | [6] 5.65%

CC(=O)c1ccc(I)cc1
inactive: [1] 5.15% | [2] -11.7% | [3] 24.6% | [4] 13.8% | [5] 14.1% | [6] 18.1%

CCc1cccc(CC)c1NC(=O)/C=C/C(=O)O
inactive: [1] -12.6% | [2] 3.45% | [3] -4.75% | [4] -46.6% | [5] -4.2% | [6] 4.1%

CN1C2CCC1CC(OC(c1ccccc1)c1ccccc1)C2 (stereo not given)
inactive: [1] 11.1% | [2] 4.05% | [3] -15.4% | [4] 0.25% | [5] 2.7% | [6] 5.1%

c1ccc(C2SCCCS2)cc1
inactive: [1] 33.2% | [2] 5.25% | [3] 17.8% | [4] 18.4% | [5] -4.5% | [6] 18.4%

O=c1[nH]c2cc(Cl)c(Cl)cc2c2ccc(Cl)cc12
inactive: [1] 12.2% | [2] -5.55% | [3] -0.35% | [4] -38% | [5] -15.6% | [6] -14.1%

O=[N+]([O-])c1cc(Cl)cc2c1-c1c(Cl)cc(Cl)cc1C2
inactive: [1] 16.8% | [2] 28.3% | [3] 7.65% | [4] 20.8% | [5] -6.25% | [6] 4.05%

Cn1c(N)c(N=Cc2ccc(Cl)cc2)c(=O)n(C)c1=O
inactive: [1] -9.2% | [2] 2.35% | [3] -5.5% | [4] -16.5% | [5] -7.75% | [6] -7.4%

CC1CN(C(=O)/C=C/C(=O)OC2CCCCC2)C(C)CN1C(=O)/C=C/C(=O)OC1CCCCC1 (stereo not given)
inactive: [1] 0.2% | [2] -3.15% | [3] -7.9% | [4] 1.7% | [5] -4.45% | [6] -27.2%

CCOC(=O)CCC(=O)C(=O)OCC
inactive: [1] 13.1% | [2] -24.8% | [3] 13.2% | [4] 20.9% | [5] 1.4% | [6] 20.1%

O=C1NC(CN2CCC(O)CC2)C(=O)NC1CN1CCC(O)CC1 (stereo not given)
inactive: [1] 0.6% | [2] 7.7% | [3] -10.2% | [4] 2.4% | [5] -1.05% | [6] -0.35%

COC1=CC(=C(\C#N)c2ccc(Cl)cc2)/C=CC/1=N/O
inactive: [1] 20.1% | [2] 11.6% | [3] 3.85% | [4] -7.25% | [5] 5.75% | [6] 21.9%

Brc1ccncc1
inactive: [1] -10.7% | [2] -47.5% | [3] -1.55% | [4] 3.35% | [5] -21.9% | [6] -13.6%

CCSCC1C=CC(n2cnc3c(N)ncnc32)O1 (stereo not given)
inactive: [1] -10.3% | [2] -29.2% | [3] -22.1% | [4] -0.25% | [5] 5.55% | [6] 10.1%

Cc1ccc(S(=O)(=O)C23N=NC(C)(C)C2N=NC3(C)C)cc1 (stereo not given)
inactive: [1] -10.8% | [2] -19.8% | [3] -6.9% | [4] -58% | [5] -46.6% | [6] 5.4%

O=C(O)C1CCCCCC1
inactive: [1] 7.45% | [2] 0.65% | [3] 1.8% | [4] -2.55% | [5] 8.65% | [6] 2%

C[C@]12CCC(=O)C=C1CC[C@@H]1[C@@H]2CC[C@@]2(C)[C@H]1CC[C@]2(O)C(=O)CCC#N
inactive: [1] -23.1% | [2] -2.6% | [3] 17.1% | [4] -33.4% | [5] -16.8% | [6] 13.2%

CN(C)CC(C(N)=O)C(N)=O
inactive: [1] -26.1% | [2] -18.8% | [3] -19.8% | [4] 9.6% | [5] -10.5% | [6] 7.45%

CN(C)CCNCCN
inactive: [1] 4% | [2] -28.4% | [3] -6.2% | [4] -1.55% | [5] -9.75% | [6] -15.6%

CC(=O)Nc1c(Cl)cccc1[N+](=O)[O-]
inactive: [1] -25.1% | [2] -18.8% | [3] -4.75% | [4] -26.4% | [5] -5.8% | [6] 5.85%

Cc1nc2ccc(N)cc2[nH]c1=O
inactive: [1] 16.9% | [2] 7% | [3] 12.8% | [4] 14.5% | [5] 6.5% | [6] 25.3%

O=C(COc1ccc(Cl)cc1)NC(CO)(CO)CO
inactive: [1] 22.1% | [2] 16.3% | [3] 18.9% | [4] 43% | [5] 17.1% | [6] 10.8%

COc1ccc(Cc2c3cc(OC)c(OC)cc3cc[n+]2C)cc1
inactive: [1] -0.05% | [2] -28.4% | [3] -17.9% | [4] -2.45% | [5] -10.8% | [6] -6.15%

CC(=O)N(C)c1ccc(Nc2cc(S(=O)(=O)O)c(N)c3c2C(=O)c2ccccc2C3=O)cc1
inactive: [1] -20.2% | [2] -14.1% | [3] -27.4% | [4] -13.8% | [5] -37.3% | [6] -4.25%

COC(=O)N/C(C)=N/OCc1ccccc1
inactive: [1] 1.2% | [2] 0.6% | [3] 4.3% | [4] 8.8% | [5] 15% | [6] -11.7%

CC(C)=C/C(C)=N/Nc1ccc([N+](=O)[O-])cc1[N+](=O)[O-]
inactive: [1] 5.9% | [2] 5.6% | [3] 13.5% | [4] 2.05% | [5] 12.8% | [6] -0.2%

O=c1c(-c2ccccc2)c(O)on1/C=C1/C=CC=N1
inactive: [1] -8.6% | [2] -25.2% | [3] 3.5% | [4] 3.8% | [5] 7.2% | [6] 1.5%

COc1cc(/C=N/N2CN(C(C)C(=O)O)B(NCCC(C)C)N=C2N)cc(OC)c1 (stereo not given)
inactive: [1] 0.85% | [2] -10.4% | [3] 22% | [4] -3.7% | [5] 23.6% | [6] -6%

C[N+]1(CC[N+]2(C)CCCC2c2cccnc2)CCCC1c1cccnc1 (stereo not given)
inactive: [1] 6.15% | [2] -0.2% | [3] -16.9% | [4] -34.5% | [5] 28% | [6] 19.9%

CCOC(OCC)c1ccccc1OC
inactive: [1] 1.85% | [2] 1.05% | [3] 4.95% | [4] -15.1% | [5] 3.6% | [6] -1.1%

O=C(O)c1ccnc(-c2ccc(Cl)cc2)c1
inactive: [1] 5.5% | [2] 5.75% | [3] -1.65% | [4] -17.2% | [5] -16.8% | [6] 9.05%

O=C(/C=C/c1ccccc1)c1cccc([N+](=O)[O-])c1
inactive: [1] 26% | [2] 14.6% | [3] 21.4% | [4] 54.9% | [5] 41.9% | [6] 4.4%
